Laboratory results as given in PubChem BioAssay (NCATS).
Inconclusive results are not listed. Values without a mark were called inactive. Active and inactive are the calls of the source. Calls come from the whole dose curve; as a rule, active = well fitted activation curve with a large enough effect; inconclusive = small, poorly fitted or top-dose-only effect; inactive = no such curve, though single readings can be large or run the other way.

assay: qHTS for activators of Nrf2/ARE signaling pathway screened against the NCATS CANVASS Library (AID 1347391); conditions: ARE-bla HepG2, beta-lactamase reporter, 16 h; series mostly up to 46.1 µM; activation: at the top concentration; note: nearly all actives have a fitted effect of over 60% in size; for activation: 0% is about no effect
Excerpt: Natural products and their derivatives continue to be wellsprings of nascent therapeutic potential. However, many laboratories have limited resources for biological evaluation, leaving their previously isolated or synthesized compounds largely or completely untested. To address this issue, the Canvass library of natural products was assembled (https://tripod.nih.gov/canvass), in collaboration with academic and industry researchers, for quantitative high-throughput screening (qHTS) across a diverse set of cell-based and biochemical assays. The pure (>85% purity by liquid chromatography/mass spectrometry [LC/MS]) Canvass library of 346 natural products were submitted by 45 academic laboratories and companies around the world. We collected pure natural products to circumvent deconvolution and structure elucidation due to time and resource limitations. The library was formatted into 1536-well plates and evaluated in 50 qHTS (in an 11-pnt concentration series) bioassays with broad scope of disease-relevant mechanisms. The resulting data set from 50 different assays was then systematically analyzed to identify overall trends and specific natural products with interesting biological activities. Reported herein are the results of each individual qHTS and their corresponding assay protocol. This assay measures the activation of the Nrf2/ARE signaling pathway in cells using a beta-lactamase reporter gene. The ARE-bla HepG2 assay (Invitrogen) can detect the up-regulation of the antioxidant response element (ARE) signaling pathway and may be useful for the identification of chemicals that induce oxidative stress. National Center for Advancing Translational Sciences (NCATS), Rockville, MD National Institute of Health (NIH), Bethesda, Maryland
Nrf2/ARE-screen assay protocol: 1. In a white-solid bottom 1536-well plate, 5 uL of ARE-bla HepG2 cell suspension was dispensed using a Multidrop Combi (Thermo Fisher Scientific) at a final concentration of 2000 cells / well. 2. The assay plates were incubated for 5 hours at 37C, 5% CO2. 3. 23 nL of compounds (in DMSO; columns 5-48), vehicle control DMSO, and positive control were pin transferred into the assay plates using the Kalypsis pin tool (Wako USA) equipped with a 1536-well pin heads. This yields a final CANVASS compound concentration of 0.4 nM - 95 uM. 4. The assay plates were incubated for 16 hours at 37C, 5% CO2. 5. After compound treatment, 1 uL per well of CCF4 dye detection reagent was added using the BioRAPTR dispenser. 6. The assay plates were incubated for 2 hours at room temperature. 7. Fluorescence readout was obtained using the Envision plate reader (PerkinElmer) using a 405 nm excitation and 460 nm and 530 nm emission filters. 8. To evaluate cell viability, 4 uL of CellTiter-Glo was added to each wells using the BioRAPTR dispenser followed by a 30 min room temperature incubation. 9. Luminescence was measured using the ViewLux plate reader with clear emission filter and 2x binning, 1 sec exposure settings.
Potency is the fitted concentration of half-maximal effect.

In order of falling “activation” value:
1. CC[C@@H]1CN2CC[C@@]3(O)C(=Nc4cccc(OC)c43)[C@@H]2C[C@@H]1/C(=C\OC)C(=O)OC  28.6%
2. COC(=O)C1=C2Nc3ccccc3[C@@]23CCN2CC(C(C)=O)C1C[C@H]23 (stereo not given in full)  19.3%
3. CO[C@@H](/C=C/CC/C=C/C(=O)O)[C@@H](O)[C@H](C)[C@@H](O)/C(C)=C/[C@H](C)C(=O)CCCC1CC(=O)NC(=O)C1  16.7%
4. c1ccc2c3c([nH]c2c1)CNCC3  15.9%
5. CCCC[C@@H]1CC[C@H]2CCCC(CCC)N12 (stereo not given in full)  15.5%
6. CN1C(=O)[C@]23CC4C(C)(C)[C@@]5(C[C@@]41CN2CC[C@@]3(C)O)C(=O)Nc1c5ccc2c1OC=CC(C)(C)O2 (stereo not given in full)  13.7%
7. NCCc1ccccc1  12%
8. CNCCc1c[nH]c2ccccc12  11.2%
9. CN(C)Cc1c[nH]c2ccccc12  10.2%
10. CO[C@@H](/C=C/CC/C=C/C(=O)O)[C@@H](O)[C@H](C)/C=C(\C)[C@@H](O)[C@H](C)C(=O)CCCC1CC(=O)NC(=O)C1  8.41%
11. CCN1C[C@]2(C)CC[C@@H](O)[C@]34C1[C@H](C[C@H]23)C12CCC(CC14)[C@](O)(CO)[C@H]2O (stereo not given in full)  7.78%
12. CCC[C@H]1CC[C@H]2[C@H](C)CCC[C@H]2N1  6.98%
13. CCN1C[C@]2(C)CC[C@H](O)[C@]34C1C(C[C@H]23)[C@@]12CC[C@H](CC14)[C@](O)(COC(=O)c1ccc(OC)c(OC)c1)[C@H]2O (stereo not given in full)  6.2%
14. CC[N@@+]1([O-])C[C@]2(C)CC[C@@H](O)[C@@]34C5C[C@H]6CC[C@@]5(C(C[C@H]23)C41)[C@H](O)[C@@]6(O)CO (stereo not given in full)  5.37%
15. CC1=CC2CC[C@@H]3[C@@H](C)C[C@H](C)[C@@H](C1)N23 (stereo not given in full)  5.24%
16. CNCCc1ccc(O)cc1  2.53%
17. CNCCc1ccccc1  2.21%
18. C=C1[C@@H](C)[C@H]2[C@H](Cc3ccccc3)NC(=O)[C@]23OC(=O)/C=C/[C@H](O)CCC[C@@H](C)C/C=C/[C@H]3[C@@H]1O  -8.25%
19. CCCCC[C@@H]1OC(=O)[C@@H](C)N(C)C(=O)[C@H](CCCCC)OC(=O)C(C)N(C)C(=O)[C@H](CCCCC)OC(=O)[C@@H](C)N(C)C(=O)[C@H](CCCCC)OC(=O)C(C)N(C)C1=O (stereo not given in full)  -28.4%
20. O=C(c1ccccc1O)c1[nH]c(Cl)c(Cl)c1-n1c(C(=O)c2ccccc2O)cc(Cl)c1Cl  -33.3%
21. CCC(=O)CCCCC[C@@H]1NC(=O)[C@H]2CCCCN2C(=O)[C@H]([C@@H](C)CC)NC(=O)[C@H](Cc2cn(OC)c3ccccc23)NC1=O  -43.4%

For CO[C@H](c1ccccc1)[C@H]1NC(=O)C(C)NC(=O)C(C[C@@H](C)CO)N(C)C(=O)[C@@H](C(O)c2cn(C(C)(C)C3CO3)c3ccccc23)NC(=O)C(C(C)C=C(C)C)NC(=O)C(CC(C)C)N(C)C(=O)C(C(C)C)NC1=O (stereo not given in full), the “activation” value was 16.5% [at 27.5 µM].

In the case of CC(=O)N[C@H]1CCN2CCC[C@H]12, the “activation” value is reported as -0.856% [at 103 µM].

For CC1=CC(=O)C2=C(C)C[C@H](O)[C@@H]3[C@H](OC(=O)[C@@H]3C)[C@@H]12, the Potency was 13.2 µM (active).

For C/C=C1/CN2CC[C@]34C(=Nc5ccccc53)[C@@H]2C[C@@H]1[C@H]4C(=O)OC, the “activation” value was 7.21% [at 91.4 µM].
